The full ranking holds about 8,300 sequences; the median of “log2 fold change of degron read counts, EGFP-low vs EGFP+ sorted cells (limma voom), compound-induced degradation” is about -1.1, and the highest 2% start at about 3.2. Shown is part of a subset that was picked to be rich in the highest values.

These results are taken from the supplement of paper PMC12645437, “Orthogonal IMiD-Degron Pairs Induce Selective Protein Degradation in Cells” (ACS Chemical Biology, 2025).

The assay has as its target T1, CRBN, Q96SW2.
T1 chain: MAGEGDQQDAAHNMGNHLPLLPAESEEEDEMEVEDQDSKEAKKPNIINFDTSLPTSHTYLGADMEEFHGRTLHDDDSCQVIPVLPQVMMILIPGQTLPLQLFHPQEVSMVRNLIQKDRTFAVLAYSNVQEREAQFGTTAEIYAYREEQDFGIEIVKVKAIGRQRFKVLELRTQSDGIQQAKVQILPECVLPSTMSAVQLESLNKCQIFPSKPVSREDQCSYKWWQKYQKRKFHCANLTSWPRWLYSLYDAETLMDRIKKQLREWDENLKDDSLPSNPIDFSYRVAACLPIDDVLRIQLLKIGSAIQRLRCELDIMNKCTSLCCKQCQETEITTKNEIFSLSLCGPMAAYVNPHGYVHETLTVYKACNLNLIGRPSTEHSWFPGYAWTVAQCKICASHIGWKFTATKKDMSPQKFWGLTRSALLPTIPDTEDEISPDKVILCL
The experiment in a line: log2 fold change of degron read counts, EGFP-low vs EGFP+ sorted cells (limma voom), compound-induced degradation; higher = more compound-induced degradation of the degron-EGFP fusion; degrons are variants of IKZF1/3 zinc finger 2; compound dose not given here. To be noted: Jurkat, 18 h.

[1] abbreviates: compound: compound 19 (5-tert-butyl-thalidomide).
The mark [2] stands for this setting: compound: compound 22 (5-morpholino-thalidomide).
The mark [3] stands for this setting: compound: compound 33 (diphenyl IMiD analogue).
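Also: pooled lentiviral library of zinc finger degron-EGFP fusions in mCherry-positive Jurkat cells, FACS-sorted after compound exposure, with degron abundance counted by next-generation sequencing.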

Regarding FECNQCGAGFTQKGNLLRHIKL [46F_47E_49N_50Q_52G_53A_54G_55F_67L_, Q9UKT9], the “log2 fold change of degron read counts” value was -2.2 under setting [1], -2.79 under setting [2], -2.43 under setting [3] and -2.17 (compound: thalidomide).

LLCNQCGFQCTQKGNLLRHIKL [46L_47L_49N_50Q_52G_53F_54Q_55C_67L_, Q9UKT9]: the “log2 fold change of degron read counts” value runs as follows: under setting [1], -2.02; under setting [2], -1.96; under setting [3], -2.15; (compound: thalidomide) -1.68.

FQCNVCGAYFTQKGNLLRHIKL [46F_47Q_49N_50V_52G_53A_54Y_55F_67L_, Q9UKT9]: the “log2 fold change of degron read counts” value was -2.25 under setting [1], -1.8 under setting [2], -0.854 under setting [3] and 1.41 (compound: thalidomide).

Take FICEICGHAFTQKGNLLRHIKL [46F_47I_49E_50I_52G_53H_54A_55F_67L_, Q9UKT9]: the “log2 fold change of degron read counts” value was -3.32 under setting [1], -2.94 under setting [2], -2.31 under setting [3] and -1.67 (compound: thalidomide).

Regarding FRCDQCGACFTQKGNLLRHIKL [46F_47R_49D_50Q_52G_53A_54C_55F_67L_, Q9UKT9], the “log2 fold change of degron read counts” value is, setting by setting: under setting [1], -2.93; under setting [2], -3.5; under setting [3], -1.12; (compound: thalidomide) -2.52.

Turning to FHCEICGHSFTQKGNLLRHIKL [46F_47H_49E_50I_52G_53H_54S_55F_67L_, Q9UKT9], the “log2 fold change of degron read counts” value is, setting by setting: under setting [1], -2.93; under setting [2], -3.88; under setting [3], -2.79; (compound: thalidomide) -3.22.

Take FTCNQCGHFFTQKGNLLRHIKL [46F_47T_49N_50Q_52G_53H_54F_55F_67L_, Q9UKT9]: the “log2 fold change of degron read counts” value by setting is: under setting [1], -1.82; under setting [2], -2.32; under setting [3], -2.31; (compound: thalidomide) -2.01.

Consider FICEICGRCFTQKGNLLRHIKL [46F_47I_49E_50I_52G_53R_54C_55F_67L_, Q9UKT9], for which the “log2 fold change of degron read counts” value reads like this: under setting [1], -2.73; under setting [2], -1.99; under setting [3], -0.856; (compound: thalidomide) -0.602.

For the sequence FCCPVCGAHFTQKGNLLRHIKL [46F_47C_49P_50V_52G_53A_54H_55F_67L_, Q9UKT9], the “log2 fold change of degron read counts” value was 1.59 under setting [1], 0.752 under setting [2], 1.65 under setting [3] and 0.961 (compound: thalidomide).

Turning to LRCNQCGFFCTQKGNLLRHIKL [46L_47R_49N_50Q_52G_53F_54F_55C_67L_, Q9UKT9], the “log2 fold change of degron read counts” value under setting [1] is -1.45, the “log2 fold change of degron read counts” value under setting [2] is -1.65, the “log2 fold change of degron read counts” value under setting [3] is -1.16 and the “log2 fold change of degron read counts” value (compound: thalidomide) is -0.846.

In the case of FYCEICGASFTQKGNLLRHIKL [46F_47Y_49E_50I_52G_53A_54S_55F_67L_, Q9UKT9], the “log2 fold change of degron read counts” value under setting [1] was found to be 3.72, the “log2 fold change of degron read counts” value under setting [2] turned out to be 3.7, the “log2 fold change of degron read counts” value under setting [3] stood at 2.91 and the “log2 fold change of degron read counts” value (compound: thalidomide) was 1.64.

With FGCEICGASFTQKGNLLRHIKL [46F_47G_49E_50I_52G_53A_54S_55F_67L_, Q9UKT9], the “log2 fold change of degron read counts” value came out at 3.07 under setting [1], 2.12 under setting [2], 1.77 under setting [3] and 1.03 (compound: thalidomide).

Take FKCEICGASFTQKGNLLRHIKL [46F_47K_49E_50I_52G_53A_54S_55F_67L_, Q9UKT9]: the “log2 fold change of degron read counts” value under setting [1] worked out at 1.57, the “log2 fold change of degron read counts” value under setting [2] was -0.809, the “log2 fold change of degron read counts” value under setting [3] was -2.2 and the “log2 fold change of degron read counts” value (compound: thalidomide) was -0.268.

Take FQCEICGASFTQKGNLLRHIKL [46F_47Q_49E_50I_52G_53A_54S_55F_67L_, Q9UKT9]: the “log2 fold change of degron read counts” value is, setting by setting: under setting [1], 2.5; under setting [2], 2.8; under setting [3], 2.23; (compound: thalidomide) 3.75.

Regarding FMCEICGASFTQKGNLLRHIKL [46F_47M_49E_50I_52G_53A_54S_55F_67L_, Q9UKT9], the “log2 fold change of degron read counts” value under setting [1] is 1.61, the “log2 fold change of degron read counts” value under setting [2] was determined as 1.94, the “log2 fold change of degron read counts” value under setting [3] stood at 2.9 and the “log2 fold change of degron read counts” value (compound: thalidomide) was 2.

As to FCCEICGASFTQKGNLLRHIKL [46F_47C_49E_50I_52G_53A_54S_55F_67L_, Q9UKT9], the “log2 fold change of degron read counts” value runs as follows: under setting [1], 3.35; under setting [2], 2.7; under setting [3], 2.35; (compound: thalidomide) 2.35.

FHCEICGASFTQKGNLLRHIKL [46F_47H_49E_50I_52G_53A_54S_55F_67L_, Q9UKT9]: the “log2 fold change of degron read counts” value was 3.13 under setting [1], 2.67 under setting [2], 1.52 under setting [3] and 0.22 (compound: thalidomide).

FDCEICGASFTQKGNLLRHIKL [46F_47D_49E_50I_52G_53A_54S_55F_67L_, Q9UKT9]: the “log2 fold change of degron read counts” value turned out to be 3.18 under setting [1], 0.784 under setting [2], 0.437 under setting [3] and 1.24 (compound: thalidomide).

Consider FSCEICGASFTQKGNLLRHIKL [46F_47S_49E_50I_52G_53A_54S_55F_67L_, Q9UKT9], for which the “log2 fold change of degron read counts” value reads like this: under setting [1], 3.56; under setting [2], 2.8; under setting [3], 2.11; (compound: thalidomide) 1.64.
